CtBP-E1A inh = qHTS Assay for Inhibitors of the CtBP/E1A Interaction. AlphaScreen GST-E1A/His-CtBP binding, 1536-well; hits give low values. AID 651724, 2012. activity change, % (concentration not given with the values). CtBP / adenovirus E1A interaction (AlphaScreen). 340,000 compounds, 0.49% hits; in the data active = activity change below about -65%; inconclusive = mostly about -30% to -63%; note: % is set by controls: 0 for no effect and ±100 for the full control effect
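AlphaScreen with 125 nM GST-E1A and 125 nM His-CtBP (5X stocks) in Tris pH 8.0, 300 mM NaCl, BSA, Tween 20, TCEP. Compounds preincubated 2 h at 37 deg C, then glutathione donor/nickel acceptor beads added for 1 h at 37 deg C in dark.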
BAZ2B block = qHTS Assay for Inhibitors of BAZ2B. Bromodomain adjacent to zinc finger domain protein 2B (Homo sapiens), Q9UIF8. AlphaScreen BAZ2B-H3K14Ac peptide displacement. Potency, µM (doses to about 114 µM), without a hit: top-dose activity change, negative = inhibition, actives largely listed as inhibitors. 360,000 compounds, 4.4% hits. AID 504333, 2011; note: potency is the fitted concentration of half-maximal effect; % is set by controls: 0 for no effect and ±100 for the full control effect; nearly all actives have a fitted effect of over 60% in size
Target sequence (Q9UIF8 whole entry, looked up, the tested form may be a part): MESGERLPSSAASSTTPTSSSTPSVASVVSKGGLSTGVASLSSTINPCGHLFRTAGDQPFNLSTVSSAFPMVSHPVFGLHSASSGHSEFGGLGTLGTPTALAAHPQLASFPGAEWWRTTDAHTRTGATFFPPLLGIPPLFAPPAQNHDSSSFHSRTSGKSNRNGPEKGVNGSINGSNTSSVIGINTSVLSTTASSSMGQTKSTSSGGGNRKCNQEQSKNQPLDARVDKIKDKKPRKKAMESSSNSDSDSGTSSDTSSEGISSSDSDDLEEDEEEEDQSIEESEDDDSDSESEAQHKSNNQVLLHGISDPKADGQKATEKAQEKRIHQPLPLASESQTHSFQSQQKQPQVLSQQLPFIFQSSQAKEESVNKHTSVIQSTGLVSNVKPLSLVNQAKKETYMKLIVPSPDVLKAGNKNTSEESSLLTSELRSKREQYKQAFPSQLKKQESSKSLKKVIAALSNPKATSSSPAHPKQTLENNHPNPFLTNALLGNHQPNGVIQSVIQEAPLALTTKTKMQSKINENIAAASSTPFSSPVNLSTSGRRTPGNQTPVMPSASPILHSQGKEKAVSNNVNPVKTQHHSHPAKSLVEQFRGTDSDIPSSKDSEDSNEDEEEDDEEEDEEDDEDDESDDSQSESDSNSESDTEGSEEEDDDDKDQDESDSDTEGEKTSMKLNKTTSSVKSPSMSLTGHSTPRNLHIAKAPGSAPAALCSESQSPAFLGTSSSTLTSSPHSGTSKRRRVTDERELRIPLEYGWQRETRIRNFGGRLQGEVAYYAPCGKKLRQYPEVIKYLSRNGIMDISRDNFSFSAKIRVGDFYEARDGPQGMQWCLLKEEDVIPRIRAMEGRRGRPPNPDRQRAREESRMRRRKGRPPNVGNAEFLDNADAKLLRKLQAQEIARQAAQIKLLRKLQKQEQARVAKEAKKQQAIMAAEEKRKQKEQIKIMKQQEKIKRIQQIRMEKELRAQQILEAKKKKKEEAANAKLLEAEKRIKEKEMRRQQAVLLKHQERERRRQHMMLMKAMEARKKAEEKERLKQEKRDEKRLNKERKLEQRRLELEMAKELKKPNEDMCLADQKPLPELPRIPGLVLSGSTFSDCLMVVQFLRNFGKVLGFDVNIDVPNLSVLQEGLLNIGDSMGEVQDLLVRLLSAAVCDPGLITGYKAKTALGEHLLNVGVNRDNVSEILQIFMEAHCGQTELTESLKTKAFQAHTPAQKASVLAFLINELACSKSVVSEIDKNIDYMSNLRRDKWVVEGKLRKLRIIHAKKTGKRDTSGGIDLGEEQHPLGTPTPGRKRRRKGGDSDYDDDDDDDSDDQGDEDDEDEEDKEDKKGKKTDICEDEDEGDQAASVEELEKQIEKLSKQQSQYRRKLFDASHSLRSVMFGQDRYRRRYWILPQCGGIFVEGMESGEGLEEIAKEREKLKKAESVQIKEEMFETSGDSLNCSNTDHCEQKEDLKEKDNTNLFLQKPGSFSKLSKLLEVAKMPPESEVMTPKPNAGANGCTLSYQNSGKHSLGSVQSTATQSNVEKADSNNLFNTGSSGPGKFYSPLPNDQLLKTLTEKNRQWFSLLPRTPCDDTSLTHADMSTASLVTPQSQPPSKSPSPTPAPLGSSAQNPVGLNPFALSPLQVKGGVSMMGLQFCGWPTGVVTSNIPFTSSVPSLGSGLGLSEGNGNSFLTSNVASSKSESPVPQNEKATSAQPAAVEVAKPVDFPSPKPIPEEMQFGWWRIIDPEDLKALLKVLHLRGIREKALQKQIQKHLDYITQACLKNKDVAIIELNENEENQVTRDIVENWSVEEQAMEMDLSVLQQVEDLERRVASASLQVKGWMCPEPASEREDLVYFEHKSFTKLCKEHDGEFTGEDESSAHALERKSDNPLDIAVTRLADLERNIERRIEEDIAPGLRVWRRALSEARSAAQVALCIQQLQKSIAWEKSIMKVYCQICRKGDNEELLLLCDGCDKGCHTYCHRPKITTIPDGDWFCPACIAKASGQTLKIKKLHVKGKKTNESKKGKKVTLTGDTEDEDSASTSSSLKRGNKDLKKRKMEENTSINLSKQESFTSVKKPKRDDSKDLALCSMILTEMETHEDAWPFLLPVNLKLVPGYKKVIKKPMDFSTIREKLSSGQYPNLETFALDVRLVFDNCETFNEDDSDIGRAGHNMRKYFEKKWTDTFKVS
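Compounds, titrated to a top concentration of 110 uM, were incubated 30 min at room temperature with preformed BAZ2B/acetyl-K14 H3 peptide complex (50 nM each). Proximity signal was measured by AlphaScreen after 20 min with beads.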
G9a block = qHTS Assay for Inhibitors of Histone Lysine Methyltransferase G9a; AID 504332, 2011; Potency, µM (highest dose often 102 µM), inactives show at the highest dose activity, negative = inhibition, usual class: inhibitors; G9a H3K9 monomethylation, AlphaScreen, 2 h; 350,000 compounds, 8.8% hits; note: potency is the fitted concentration of half-maximal effect; % is set by controls: 0 for no effect and ±100 for the full control effect; nearly all actives have a fitted effect of over 75% in size
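Chemiluminescent proximity detection of H3K9 monomethylation, read after 10 min bead incubation in the dark. Reaction: 20 nM G9a, 500 nM biotin-H3K9 peptide, 20 uM SAM cofactor, 2 h, room temperature, following 15 min enzyme-compound preincubation.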
JMJD2A Tudor inh = qHTS Assay for Inhibitors of JMJD2A-Tudor Domain. AID 504339, 2011. AlphaScreen JMJD2A-Tudor / H3K4me3 peptide binding. 390,000 compounds, 4.4% hits. Potency, µM (titrated, usually from 114 µM), without a hit: at the top dose activity change, negative = inhibition, actives largely listed as inhibitors. Lysine-specific demethylase 4A (Homo sapiens), O75164; note: potency is the fitted concentration of half-maximal effect; % is set by controls: 0 for no effect and ±100 for the full control effect; nearly all actives have a fitted effect of over 50% in size
Six1-Eya2 blk = qHTS Assay for Inhibitors of the Six1/Eya2 Interaction; AlphaScreen GST-Six1/His-Eya2 binding, biochemical; hits give low values; Homeobox protein SIX1 (Homo sapiens) + Protein phosphatase EYA2 (Homo sapiens), …; activity change, % (no concentration beside the values); 360,000 compounds, 0.56% hits; in the data active = activity change below about -65%; inconclusive = mostly about -30% to -63%; note: % is set by controls: 0 for no effect and ±100 for the full control effect
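Homogeneous AlphaScreen proximity assay pairing GST-Six1 with His-tagged Eya2 (added as 5X mix: 250 nM and 500 nM) in 50 mM Tris pH 8.0, 300 mM NaCl, 1 mM TCEP. Glutathione donor and nickel acceptor beads; 1 h, 37 °C, dark.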
HP1b binding inh = HTS for Inhibitors of HP1-beta Chromodomain Interactions with Methylated Histone Tails; Potency, µM (highest dose often 114 µM), for the others: top-dose activity change, negative = inhibition, actives largely listed as inhibitors; AlphaScreen HP1-beta / biotin-H3K9me3 peptide binding; 390,000 compounds, 0.56% hits; Chromobox protein homolog 1 (Homo sapiens), P83916; AID 540317, 2011; note: potency is the fitted concentration of half-maximal effect; nearly all actives have a fitted effect of over 70% in size
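AlphaScreen: HP1-beta (50 nM) preformed 30 min with biotin-H3(1-18)K9me3 peptide (50 nM) in PBS pH 7.4, 0.01% Tween-20. Compound added for 30 min at RT, then streptavidin donor/nickel chelate acceptor beads (10 ug/mL) for 30 min.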
An asterisk follows results filed as active; ? = inconclusive; . = not tested or not shown; [ ] = another dose, or the depositor's remark. A selection: hits, their analogues and other compounds. The true share with any hit is near 10%. Unless noted, calls come from the whole dose curve; as a rule, active = well fitted inhibition curve with a large enough effect; inconclusive = small, poorly fitted or top-dose-only effect; inactive = no such curve, though single readings can be large or run the other way.

SMILES	CtBP-E1A inh	BAZ2B block	G9a block	JMJD2A Tudor inh	Six1-Eya2 blk	HP1b binding inh
CCc1ccccc1NC(=O)CC1NCCNC1=O (stereo not drawn)	.	4%	9%[59 µM]	-9%	.	44%
CC(C)Oc1ccc(C(=O)O)c(C(=O)O)c1	3	-39%	0%	79µM*	1	4%
COc1cc(O)c(C(CCN2CCOCC2)c2ccc(N(C)C)cc2)c(OC)c1 (stereo not drawn)	-27	35µM*	?	45µM*	?	?
O=C(/C=C/c1ccco1)Nc1ccccc1N1CCCCC1	.	?	50µM*	-23%	-7	?
COc1cc(C(c2c(C)[nH][nH]c2=O)c2c(C)[nH][nH]c2=O)ccc1OS(=O)(=O)c1ccc(C)cc1	-8	-26%	2.8µM*	-29%	-9	21%
CCN(C(=O)c1sc2nc3n(c(=O)c2c1C)CCCCC3)c1ccccc1F	.	-34%	8.9µM*	-2%	.	58%
O=C(O)CC(NCc1ccco1)C(=O)OCCc1ccccc1 (stereo not drawn)	-3	-5%	32µM*	6.3µM*	7	-19%
COc1ccc(C(=O)NCC(c2ccc(N(C)C)cc2)N2CCCC2)c(OC)c1 (stereo not drawn)	.	?	?	?	.	-24%
CCc1ccc(/C=C2\SC(=S)N(CCCC(=O)Nc3ccc(C(=O)O)cc3)C2=O)cc1	-28	35µM*	-3%	50µM*	-8	?
O=C(Nc1ccc(CN2CCCCC2)cc1)c1c(F)c(F)c(F)c(F)c1F	-3	-16%	25%[12.7 µM]	-9%	8	4%
COC(=O)C1=CN(c2ccc(OC)cc2)C=C(C(=O)OC)C1c1ccc(C)c([N+](=O)[O-])c1	-24	-34%	-3%[59 µM]	?	-16	-7%
Cn1c(=O)c2sccc2n2c(CCCC(=O)NC3CCCCC3)nnc12	.	?	-28%[59 µM]	-15%	.	29%
Cc1c(Nc2c3c(c(C#N)c4nc5ccccc5n24)CCC3)c(=O)n(-c2ccccc2)n1C	.	-30%	50µM*	.	.	.
CCOc1cc(C=NN2CCCCCC2)ccc1O	-3	.	.	50µM*	-14	?
COc1ccc(OC)c(C2C(C(C)=O)=C(O)C(=O)N2CCc2ccc(OC)c(OC)c2)c1 (stereo not drawn)	3	-5%	?	-29%	1	25%
CC(=O)c1cc(-c2ccccc2)n(CC(=O)N2CCCCC2)c1C	4	?	-41%	-14%	-1	16%
Cc1ccc(NCCC(=O)c2cccs2)cc1C	-3	?	32µM*	56µM*	-27	?
Cc1cc2c(c(C)c1Cl)C(c1ccc3c(c1)OCO3)CC(c1ccccc1)O2 (stereo not drawn)	.	.	.	-21%	.	-5%
O=C(NCc1ccc(Cl)cc1)C1CCCN(c2nc3ccccc3n3cccc23)C1 (stereo not drawn)	.	-13%	4%[59 µM]	-20%	.	50%
CC1CN(C(=O)COC(=O)c2ccc(O)cc2)CC(C)O1 (stereo not drawn)	-1	6%	17%	-10%	1	3%
COc1ccc(N2CCN(C(=O)c3oc4ccccc4c3NC(=O)c3ccccc3OC)CC2)cc1	.	-18%[57.1 µM]	5.6µM*	?	.	14%
CCOc1cc(CNc2ccc3cn[nH]c3c2)ccc1OC	17	?	28µM*	?	?	6%
Cc1cc(C(=O)NNC(=S)Nc2ccccc2)nn1C	.	3%	32µM*	-13%[11.4 µM]	-19	80%
O=[N+]([O-])c1ccccc1S(=O)(=O)N1CCCCC1	-14	-8%	14%[59 µM]	-13%	-3	26%
CCOc1ccc(CCNS(=O)(=O)c2cc(Br)cc3c2N(C(C)=O)CC3)cc1OCC	.	0%	-42%[59 µM]	-25%	.	7%

Screens (PubChem BioAssay)
